Assay results: PubChem BioAssay (NCI)
About 83,000 compounds went through this panel and 20% of them were active in at least one assay; those are over-represented in the sample as a whole.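 Cell lines were cultured in 96-well plates, exposed to a single compound concentration, and assessed for percent growth 48 hours later.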 Activity calls are given as the source filed them. Rule for the calls: active = growth percent below 10; inactive = the rest.

How the values were obtained:
Test in all cases: NCI-60 one-dose screen, 48 h (100 = growth as untreated, 0 = no growth, -100 = all killed)
[1] = tested on: RPMI-8226 leukemia; settings: 10 µM unless noted
[2] = tested on: OVCAR-8 ovarian; settings: 10 µM unless noted
[3] = tested on: OVCAR-5 ovarian; settings: 10 µM unless noted
[4] = tested on: OVCAR-4 ovarian; settings: 10 µM unless noted
[5] = tested on: SK-OV-3 ovarian; settings: 10 µM unless noted
[6] = tested on: IGROV1 ovarian; settings: 10 µM unless noted
[7] = tested on: OVCAR-3 ovarian; settings: 10 µM unless noted
[8] = tested on: HS 578T breast; settings: 10 µM
[9] = tested on: NCI/ADR-RES ovarian; settings: 10 µM unless noted
[10] = tested on: T-47D breast; settings: 10 µM unless noted
[11] = tested on: BT-549 breast; settings: 10 µM unless noted
[12] = tested on: MDA-MB-435 melanoma; settings: 10 µM unless noted
[13] = tested on: SW-620 colon; settings: 10 µM unless noted
[14] = tested on: MCF7 breast; settings: 10 µM unless noted
[15] = tested on: HCT-116 colon; settings: 10 µM unless noted
[16] = tested on: HCC-2998 colon; settings: 10 µM unless noted
[17] = tested on: KM12 colon; settings: 10 µM unless noted

Measured: growth

Brc1ccccc1Cn1c(-c2cncs2)nc2ccccc21
inactive: [1] 43.3% | [2] 79.2% | [3] 70.8% | [4] 72.4% | [5] 92.2% | [6] 86.9% | [7] 86.6% | [8] 69.5% | [9] 83.5% | [10] 72.2% | [11] 85.4% | [12] 110% | [13] 88.4% | [14] 98.9% | [15] 73.3% | [16] 92% | [17] 76.7%

COc1ccc(/C=C/C(=O)c2ccc(NC(=O)CSc3nnc(-c4ccc(Cl)cc4)n3-c3ccccc3)cc2)cc1
inactive: [1] 60.4% | [2] 84.6% | [3] 123% | [4] 99.5% | [5] 104% | [6] 103% | [7] 102% | [8] 97.1% | [9] 93.9% | [10] 77.2% | [11] 93% | [12] 94.4% | [13] 110% | [14] 70.3% | [15] 36.4% | [16] 103% | [17] 94.5%

COc1ccc(C(=O)C(CN(C)C)c2ccccc2)cc1 (centres undefined)
active: [1] 9.15% | [6] 1.31% | [7] 0.0357% | [8] -13.8% | [9] 9.35% | [10] 9.93% | [13] -84.7% | [14] -1.32% | [15] -99.1% | [17] 6.49%
inactive: [2] 17% | [3] 44.3% | [4] 33.4% | [5] 110% | [11] 12.9% | [12] 25.4% | [16] 93.9%

CC1CN(CCCOC(=O)Nc2ccc(Cl)cc2)CCN1C(C)(C)C (centres undefined)
inactive: [1] 100% | [2] 104% | [3] 105% | [4] 111% | [5] 93.8% | [6] 100% | [7] 104% | [8] 116% | [9] 99.6% | [10] 90% | [11] 101% | [12] 102% | [13] 110% | [14] 99% | [15] 100% | [16] 101% | [17] 106%

C=CCN(CCOC(=O)c1ccc([N+](=O)[O-])cc1)CCOC(=O)c1ccc([N+](=O)[O-])cc1
inactive: [1] 94.3% | [2] 98.7% | [3] 102% | [4] 99.5% | [5] 99.2% | [6] 88.1% | [7] 104% | [8] 101% | [9] 96.8% | [10] 90.5% | [11] 100% | [12] 107% | [13] 100% | [14] 96.3% | [15] 96.2% | [16] 105% | [17] 103%

O=C(/C=C/c1ccccc1)n1c(-c2ccccc2)nc2ccccc21
inactive: [1] 105% | [2] 98.9% | [3] 95.7% | [4] 101% | [5] 110% | [6] 105% | [7] 111% | [9] 104% | [10] 97.3% | [11] 112% | [12] 99.9% | [13] 102% | [14] 97.5% | [15] 109% | [17] 104%

CCCCC(CCc1ccccn1)C(=O)c1ccccc1 (centres undefined)
inactive: [1] 106% | [2] 112% | [3] 109% | [4] 110% | [5] 110% | [6] 101% | [7] 116% | [9] 104% | [10] 100% | [11] 108% | [12] 111% | [13] 112% | [14] 105% | [15] 109% | [16] 111% | [17] 136%

Clc1ccccc1Nc1nnc(-c2ccncc2)s1
inactive: [1] 89.2% | [2] 100% | [3] 107% | [4] 94.5% | [5] 105% | [6] 101% | [7] 110% | [8] 94.9% | [9] 102% | [10] 89.5% | [11] 90.4% | [12] 93.6% | [13] 91.6% | [14] 96% | [15] 102% | [16] 106% | [17] 107%

COc1ccc(Nc2ncnc3c2sc2nc(C)cc(C)c23)cc1
inactive: [1] 101% | [2] 95% | [3] 93.1% | [4] 95.2% | [5] 118% | [6] 99.4% | [7] 113% | [9] 108% | [10] 89.6% | [11] 104% | [12] 98.7% | [13] 108% | [14] 80.1% | [15] 90.4% | [17] 96.7%

O=C(CCCCCCc1nc2ccc(Br)cc2[nH]1)NO
active: [1] -4.38% | [2] 4.11% | [3] 8.25% | [5] -41.8% | [6] -9.43% | [7] -2.31% | [9] -31.3% | [10] -32.3% | [12] -10.5% | [13] -76.8% | [14] 1.84% | [15] -89.2% | [17] -65.4%
inactive: [4] 24% | [8] 32.6% | [11] 16.4%

O=C(Nc1ccc(Cl)c(C(F)(F)F)c1)c1ccc(Nc2ccc(Cl)nn2)cc1
inactive: [1] 38.3% | [2] 55.2% | [3] 76.7% | [4] 42.2% | [5] 85.3% | [6] 87.6% | [7] 66.8% | [8] 85.7% | [9] 61.1% | [10] 28.6% | [11] 37.2% | [12] 80.2% | [13] 96.8% | [14] 53% | [15] 53.5% | [16] 67.4% | [17] 51.1%

Fc1ccc(-c2ccnc3nc(-c4ccncc4)nn23)cc1
inactive: [1] 98.5% | [2] 96.5% | [3] 100% | [4] 109% | [5] 104% | [6] 104% | [7] 105% | [8] 113% | [9] 106% | [10] 90.1% | [11] 93.8% | [12] 107% | [13] 30.3% | [14] 86.1% | [15] 95.1% | [17] 99.8%

COc1cc(/C=C/C(=O)c2ccc(NC(=O)CSc3nnc(-c4ccc(Cl)cc4)n3-c3ccccc3)cc2)cc(OC)c1OC
active: [1] 9.23% | [15] 7.2%
inactive: [2] 62.3% | [3] 128% | [4] 57.2% | [5] 86.6% | [6] 74.7% | [7] 73.4% | [8] 92.9% | [9] 87.9% | [10] 47.5% | [11] 59.6% | [12] 64.4% | [13] 68.2% | [14] 20.8% | [16] 76.2% | [17] 67.9%
